Bioassay records: PubChem BioAssay, several laboratories
Htt clearance = compounds clearing mutant huntingtin protein. AID 853. 47,000 compounds, 0.42% hits. inhibition, % at 1.5 µM. HeLa Exon1htt(103Q)mCFP, aggregate imaging; zero = plate's median compound well;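 active means inhibition of aggregate fluorescence above about 70%, also judged a hit by eye on the cell image, limit read from the data, passing the limit was not always enough; inconclusive means no rule stated for this call; inactive means not judged a hit on image review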;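 further: cells exposed to compound for three days before fixation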
M1 antagonist = M1 muscarinic receptor (rat) antagonism | AID 628 | CHO-M1 cells, Fluo-4 calcium, ACh EC80 antagonist mode; active compounds read low | 64,000 compounds, 3.4% hits | B-score at 10 µM | P08482;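 active means calcium fluorescence response, raw or row-and-column corrected B-score, differing from the plate sample mean either way at a set confidence level, mostly lower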
M1 agonist = agonists of M1 muscarinic receptor; CHO-M1 cells, Fluo-4 calcium fluorescence, agonist mode; active compounds read high; B-score at 10 µM; 64,000 compounds, 3% hits;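 active means fluorescence rise, raw or as B-score row- and column-corrected plate score, outside the 99.7% band of its plate's samples, either direction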
WNV NS2B-NS3 inh = inhibitors of West Nile virus NS2B-NS3 protease. P06935. WNV NS2B-NS3 protease, fluorogenic substrate Ex360/Em465; active compounds read low. z-score (no concentration beside the values). 65,000 compounds, 0.18% hits. AID 577; in the data active means z-score below about -3
Target sequence (P06935 1371-1501 limits assumed): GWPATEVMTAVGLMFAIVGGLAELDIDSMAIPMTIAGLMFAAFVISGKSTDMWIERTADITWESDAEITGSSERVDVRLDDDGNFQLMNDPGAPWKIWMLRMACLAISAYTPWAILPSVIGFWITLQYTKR
Target sequence (P06935 1502-1679 limits assumed): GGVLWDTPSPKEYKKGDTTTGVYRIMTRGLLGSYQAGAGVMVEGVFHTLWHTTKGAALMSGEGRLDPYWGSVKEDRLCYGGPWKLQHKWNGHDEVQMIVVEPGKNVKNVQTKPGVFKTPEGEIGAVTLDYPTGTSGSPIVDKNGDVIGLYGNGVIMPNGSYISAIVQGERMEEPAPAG
D1 allo mod = allosterically modulates the human D1 dopamine receptor | HEK293 D1, CRE-luciferase, dopamine EC30 potentiation; actives deviate in either direction | 58,000 compounds, 5.9% hits | B-score at 10 µM | AID 641;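 active means luminescence count or its row- and column-corrected plate score outside the 99.7% band of the plate's sample wells, on either side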
M1 antag confirm = confirmation of rat M1 muscarinic receptor antagonists; shares compounds with M1 antagonist; CHO-M1 cells, Fluo-4 calcium, ACh EC80 antagonism; active compounds read low; calcium response (max-min fluorescence) at 10 µM; 1,700 compounds, 43% hits;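 active means calcium response below the same-plate mean of wells given acetylcholine alone at its 80%-effect dose, minus 3 SD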
mGluR4 antag = selectivity test for M1 antagonists: human mGluR4 receptor. 1,700 compounds, 0.9% hits. CHO-mGluR4 calcium flux, Fluo-4 fluorescence, glutamate EC80; active compounds read low. shares compounds with M1 antagonist. fluorescence response (max-min) at 10 µM. AID 678;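 active means fluorescence response below the plate's average for near-maximal glutamate wells, less 3 SD of those wells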;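 further: raw unnormalized fluorescence span taken in the window right after glutamate addition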
Hits are given with their value; 0 = inactive; ? = inconclusive; - = not tested or not shown. Compounds with a hit are over-represented: about 8.9% of the library has one in this group of screens.

SMILES	Htt clearance	M1 antagonist	M1 agonist	WNV NS2B-NS3 inh	D1 allo mod	M1 antag confirm	mGluR4 antag
COc1cc(/C=C/c2cc(OC(C)=O)c3ccccc3n2)c(OC(C)=O)c([N+](=O)[O-])c1	0	-	-	-	-	-	-
COc1ccc(S(=O)(=O)N2CCCN(S(=O)(=O)c3ccc(OC)cc3C)CC2)c(C)c1	-	-	-	0	-	-	-
CC(C)(C)C(=O)NC(NC(=S)Nc1sc2c(c1C#N)CCCC2)C(Cl)(Cl)Cl (stereo not given)	0	-	-	-	-	-	-
O=C(NC1CCCCC1)c1ccc(S(=O)(=O)NCc2ccco2)cc1	0	-2.44	0	0	-	0	0
Cc1nn(-c2ccccc2)c(N2CCCCC2)c1/C=N/O	-	0	0	0	0	-	-
CC1CCN(Cc2ccc(NC(=O)C3CCN(c4nnc(-n5cccc5)s4)CC3)cc2)CC1	-	-12.6	0	0	0	14.8	0
O=C1OCCC1Sc1nnnn1-c1ccccc1 (stereo not given)	0	-	-	-	-	-	-
COc1cccc(/C=N/n2nnnc2N)c1OCc1ccccc1Cl	0	-	-	-	-	-	-
Cn1c(=Nc2ccc(N3CCOCC3)cc2)ccc2ccccc21	-	-10	0	0	0	289	0
CCOC(=O)N1CCC2(CC1)CC(=O)c1c(ccc3oc(C(=O)O)c(C)c13)O2	-	-3.3	0	0	0	0	0
CC[n+]1c(P(=O)([O-])c2ccccc2)[nH]c2ccccc21	0	-	-	-	-	-	-
Cn1c(-c2ccc(F)cc2)cnc1NCc1ccc(C#N)cc1	0	-3.4	0	0	0	0	0
O=C(Nc1ccccc1)c1cccnc1N1CCOCC1	-	-3.32	0	0	0	0	0
CC1CCCCN1CCn1cnc2c([nH]c3ccccc32)c1=O (stereo not given)	-	-6.9	0	0	0	355	0
O=C(Nc1nccs1)C1C2/C=C\CCCCC21 (stereo not given)	0	0	0	0	0	-	-
CN(C(=O)c1ccc2c(c1)OCO2)C1(C(=O)NC2CCCC2)CCCCC1	-	0	0	0	0	-	-
CNCC(O)Cn1c(C(F)(F)F)nc2ccccc21 (stereo not given)	0	-	-	-	-	-	-
CC1CCCN(CC(=O)Nc2ccc(S(=O)(=O)N3CCCCCC3)cc2)C1 (stereo not given)	0	-2.1	0	0	0	375	0
CCN1CCN(Cc2ccc(OCc3ccccc3)cc2)CC1	0	-4.4	0	0	0	345	0
Cn1c(CCN2CCCCC2)nc2cc(NC(=O)Nc3ccccc3)ccc21	0	-4.4	0	0	0	194	0
CCOC(=O)CCc1c(C)c2ccc(OCC(=O)OC(C)C)cc2oc1=O	-	-2.4	0	0	-	0	0
CCOc1ccc2c(c1)c1nnc(SCC(=O)N3CCC(C)CC3)nc1n2C	-	-4.55	0	0	0	333	0
CC1=CC(C)(C)N=C(Nc2ccc(C)cc2)S1	-	-4.96	0	0	-	275	0
CC(C)CC(=O)O/N=C1\C(=O)N(Cc2ccc(Cl)cc2)c2ccc([N+](=O)[O-])cc21	0	-	-	-	-	-	-
CCCS(=O)(=O)N1CCC(C(=O)NCCN2CCC(Cc3ccccc3)CC2)CC1	-	-4.6	0	0	0	467	0
SMILES	Htt clearance	M1 antagonist	M1 agonist	WNV NS2B-NS3 inh	D1 allo mod	M1 antag confirm	mGluR4 antag
CC(C)(C)c1cc(C(=O)NCc2ccccc2)ccn1	0	-4.2	0	0	0	0	0
CCOC(=O)c1cnc2c(Cl)c(Cl)ccc2c1N1CCN(C)CC1	0	-3.13	0	0	0	0	0
O=C(Nc1ccc(Br)c(Cl)c1)C1CC1	-	-6.24	0	0	0	0	0
O=C1OC(N2CCN(C(=O)c3ccco3)CC2)c2ccccc21 (stereo not given)	-	-3.8	0	0	0	0	0
COC(=O)c1ccccc1NC(=O)NCC1CCCO1 (stereo not given)	-	-1.9	0	0	0	0	0
Cc1cc(C(=O)N2CCN(C(c3ccccc3)c3ccccc3)CC2)no1	0	-3.02	0	0	0	301	0
O=c1c2c3c(sc2nc2n1CCCCC2)CCCCC3	-	-3.1	0	0	0	273	0
COc1ccc(-c2[nH]c(-c3cccc(OC)c3)nc2SCC(=O)NCc2ccco2)cc1	0	-3.05	0	0	0	0	0
Nc1c(C(=O)NCc2ccco2)nnn1Cc1ccccc1	-	0	0	0	0	-	-
COCCN(C(=O)COc1ccccc1)c1nnc(-c2cccnc2)s1	-	-2.7	0	0	0	0	0
OC(COc1ccc(OCc2ccccc2)cc1)CN1CCCCC1 (stereo not given)	-	-6.6	0	0	0	358	0
CCOC(=O)CCc1c(C)c2ccc(OCc3nn[nH]n3)cc2oc1=O	0	-	-	0	0	-	-
COc1cccc(CN2C(=O)CCC2(C)C(=O)NC2CCCCC2)c1 (stereo not given)	-	-3.5	0	0	0	0	0
Cc1c(N=Cc2cc3c(cc2Cl)OCO3)c(=O)n(-c2ccccc2)n1C	-	0	0	0	0	-	-
CSc1ccccc1NS(=O)(=O)c1ccccc1	0	0	0	0	0	-	-
O=C(CSc1ccc2c(c1)OCCO2)Nc1ccc(Cl)cn1	0	-3.22	0	0	0	0	0
CC1CCN(CC(C)OC(=O)c2ccc3c(c2)OCCO3)CC1 (stereo not given)	-	-12	0	0	0	92	0
Cc1noc(C)c1C(=O)N1CCN(C(=O)c2sc3cc(Cl)ccc3c2Cl)CC1	-	-4	0	0	0	0	0
Cc1ccc(CNc2ncc(-c3ccc4c(c3)OCO4)n2C)cc1	-	-2.9	0	0	0	447	0
CCOC(=O)N1CCN(CC(O)c2ccc3cc[nH]c3c2)CC1 (stereo not given)	?	0	0	0	0	-	-
Cc1nc(NCc2ccco2)c2c3c(sc2n1)CCC3	0	-1.9	0	0	-4.7	0	0
COc1ccc(S(=O)(=O)NC(CC(=O)N2CCc3ccccc32)c2ccco2)cc1 (stereo not given)	0	-	-	0	-	-	-
O=C(CN1CCCN(S(=O)(=O)c2ccc(Br)cc2)CC1)Nc1ccc2cn[nH]c2c1	0	0	0	0	0	-	-
CCOc1ccc(-c2nnc3ccc(SCc4ccc(C(=O)OC)o4)nn23)cc1	0	-4	0	0	0	520	0
CSc1ccc(S(=O)(=O)N2CCN(Cc3ccc4c(c3)OCO4)CC2)cc1	-	-2.11	0	0	0	0	0
O=C(Cn1ncc2ccccc21)N1CCc2ccccc21	-	-2.3	0	0	0	0	0
CC1Oc2ccccc2N(CC(=O)N(Cc2ccccc2)Cc2ccccn2)C1=O (stereo not given)	0	0	0	0	0	-	-
c1ccc2sc(N3CN(CCN4CCOCC4)CN(c4nc5ccccc5s4)C3)nc2c1	-	0	0	0	0	-	-
O=C(Cn1cnc2scc(-c3ccccc3)c2c1=O)N1CCOCC1	-	0	0	0	0	-	-
